# Legend:
# Experiment in all cases: PBM binding z-score (relative to random genomic background probes); higher = stronger binding; sequences stand for … in GC…GCGATTGACAGCGTAGAATGAAGG
# [1] = tested on: PPARg:RXRa DBDmut IVT, anti-RXR (DBD mutation: RXRa K156A/R161A, NR concentration 270 nM, RXRa partner concentration 90 nM)
# How it was run: (§1)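 Each nuclear receptor dimer, without ligand, was incubated for 1 h on custom Agilent 4×180K protein-binding microarrays. Binding was detected with antibodies against each partner (one per run), and scanned fluorescence was regression-normalized. The binding z-scores are referenced to random human genomic background probes.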
# [2] = tested on: PPARg:RXRa IVT, anti-PPARg (NR concentration 270 nM, RXRa partner concentration 90 nM)
# How it was run: as §1
# [3] = tested on: PPARg DBDmut:RXRa IVT, anti-PPARg (DBD mutation: PPARg1 K132A/R137A, NR concentration 270 nM, RXRa partner concentration 90 nM)
# How it was run: as §1
# [4] = tested on: PPARg DBDmut IVT, anti-PPARg (DBD mutation: PPARg1 K132A/R137A, NR concentration 270 nM)
# How it was run: as §1
# [5] = tested on: PPARg homodimer (NR concentration 180 nM)
# How it was run: as §1
# [6] = tested on: PXR:RXRa (NR concentration 270 nM, RXRa partner concentration 90 nM)
# How it was run: as §1
# [7] = tested on: PXR homodimer (NR concentration 270 nM)
# How it was run: as §1
# [8] = tested on: RARa:RXR (NR concentration 270 nM, RXRa partner concentration 90 nM)
# How it was run: as §1
# [9] = tested on: RARa homodimer (NR concentration 270 nM)
# How it was run: as §1
# [10] = tested on: RARb:RXRa (NR concentration 270 nM, RXRa partner concentration 90 nM)
# How it was run: as §1
# [11] = tested on: RARb homodimer (NR concentration 270 nM)
# How it was run: as §1
# [12] = tested on: RARg:RXRa (NR concentration 270 nM, RXRa partner concentration 90 nM)
# How it was run: as §1
# [13] = tested on: RARg homodimer (NR concentration 270 nM)
# How it was run: as §1
# [14] = tested on: RXRa DBDmut IVT, anti-RXR (DBD mutation: RXRa K156A/R161A, NR concentration 90 nM)
# How it was run: as §1
# [15] = tested on: RXRa homodimer (NR concentration 180 nM)
# How it was run: as §1
# [16] = tested on: THRa:RXRa (NR concentration 90 nM, RXRa partner concentration 90 nM)
# How it was run: as §1
# [17] = tested on: THRa homodimer (NR concentration 90 nM)
# How it was run: as §1
# [18] = tested on: VDR homodimer (NR concentration 270 nM)
# How it was run: as §1
Sequence,PBM binding z-score [1],PBM binding z-score [2],PBM binding z-score [3],PBM binding z-score [4],PBM binding z-score [5],PBM binding z-score [6],PBM binding z-score [7],PBM binding z-score [8],PBM binding z-score [9],PBM binding z-score [10],PBM binding z-score [11],PBM binding z-score [12],PBM binding z-score [13],PBM binding z-score [14],PBM binding z-score [15],PBM binding z-score [16],PBM binding z-score [17],PBM binding z-score [18]
CCGACTGGGGCAAAGCTTACCATACTCAGTACGA,4.39,2.85,-0.291,-0.457,0.119,-0.708,-0.701,-0.665,-0.639,0.229,-0.047,0.0271,0.339,0.525,-0.115,-0.341,-0.519,-0.448
CAAACTAGGTCACAGAGGTGAAAGTCCGTGCGTA,8.61,8.94,5.86,4.85,2.36,3.51,0.909,4.08,0.879,4.42,3.98,5.15,5.24,1.76,4.44,3.9,2.28,2.6
TGAATGAGGTTATAAGTTCAGGGAACGTTGCAAA,1.14,1.78,0.562,0.599,1.97,3.24,1.46,3.81,0.0281,2.87,2.54,4.88,2.27,1.49,3.46,2.58,0.487,2.85
TCTCGTAGATCAATAGAGGTTAAGAAAGTGCGCT,1.66,0.219,0.246,0.204,0.0307,3.08,0.105,1.6,0.0805,0.751,0.966,0.48,0.249,0.754,1.19,2.07,-0.641,0.163
AGTCCAAGTTCATCTAGGTAACGTAAGATATGCT,0.673,2.16,1.06,0.824,1.01,3.95,5.64,1.67,0.0751,3.3,2.25,2.91,3.37,4.78,2.26,2.76,0.459,5.97
ATCTTTAGGTAAAGATAGTTCAGTGAATGCAAAT,0.996,0.866,1.02,1.16,0.255,1.01,0.329,0.518,1.15,0.913,0.997,0.713,0.798,0.388,0.298,1.23,0.203,0.742
TCTATTAGTTGAAGGGCAACCGCCGAGTCCGTTT,2.32,0.783,0.465,1.32,1.11,0.779,0.698,0.905,1.14,1.74,1.41,0.448,0.651,1.57,0.559,0.213,0.417,1.86
TCTCAAAGTTCAAAGGTAACGTAAGTATCCACAC,2.92,1.65,0.898,1.45,3.16,5.66,4.17,6.13,2.08,5.15,4.13,6.13,6.25,4.59,7.17,3.46,0.566,4.09
GATACAGGGTCAGCTAGATGCCAGAGTATGGAAA,1.35,2.42,0.251,0.266,3.16,2.14,-0.221,3.4,0.348,3.98,2.84,4.95,4.12,1.23,4.38,2.87,0.0826,0.494
GGAACGAGGGCAAAGTTGATAGTATCTGTCGACG,3.79,4.43,0.556,-0.544,0.557,1.12,0.156,1.66,-0.123,2.22,1.24,2.08,1.84,2.59,1.68,1.36,0.0529,1.64
TAGCCTAGGCCATTCAGGGGCCAGTATAGAAAGC,-0.752,0.1,-0.845,-0.806,-0.678,-0.717,-0.964,-0.354,-0.891,0.992,0.802,0.999,0.71,-0.81,-0.0459,,-0.688,-0.441
CAAACTAGGTCACGCAAGGTCAAAGTCGAATGAC,8.48,9.3,4.39,5.78,5.5,7.23,3.2,6.68,4.04,5.5,5.54,6.98,7.6,3.02,6.98,,4.21,4.65

# — the supplement of paper PMC6555819
